Source: PubChem BioAssay AID687026 (Broad Institute, 2013)
Results with a measured potency or affinity are listed apart. The source made the active and inactive calls. How the calls were made is not given here.

Test: CEM21 cell cytotoxicity, dose response, cytotoxicity control, plate reader, dry powder (AID 687026)
Conditions: CEM21 cells cytotoxicity; series mostly up to 35 µM

SMILES	outcome
CC1(C)CC(NC(=O)C(=O)Nc2ccc(Cl)cc2)CC(C)(C)N1	inactive
CCOc1ccc(S(=O)(=O)NCc2ccccc2)cc1	inactive
CO[C@@H]1CN(C)C(=O)c2ccc(NC(=O)Nc3cccc(F)c3)cc2OC[C@@H](C)N(C(=O)Nc2cccc(F)c2)C[C@H]1C	inactive
CC(=O)Nc1ccc(NC(=O)CN(c2ccc(C34CC5CC(CC(C5)C3)C4)cc2)S(C)(=O)=O)cc1	inactive
COc1ccc(S(=O)(=O)NCc2ccncc2)cc1OC	inactive
CCCn1nc(C(=O)Nc2ccc3nc(N4CCOCC4)sc3c2)ccc1=O	inactive
Cc1noc(C)c1S(=O)(=O)Nc1cccc2c1O[C@@H](CN(C)Cc1ccc(C(F)(F)F)cc1)[C@@H](C)CN([C@@H](C)CO)C2=O	inactive
COc1ccccc1CCNCc1ccc(OC)c(OCc2ccccc2)c1	inactive
Cc1noc(C)c1S(=O)(=O)Nc1cccc2c1O[C@H](CN(C)Cc1ccc(C(F)(F)F)cc1)[C@H](C)CN([C@H](C)CO)C2=O	inactive
